Source: PubChem
HP1b chromo inh – HP1-beta chromodomain-methylated histone interaction inhibition | P83916 | AlphaScreen HP1-beta / biotin-H3K9me3 peptide binding | Potency, µM (doses to about 114 µM), actives largely listed as inhibitors | hit rate 0.56% among 390,000 | AID 540317; further: nearly all actives have a fitted effect of over 70% in size
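AlphaScreen: HP1-beta (50 nM) preformed 30 min with biotin-H3(1-18)K9me3 peptide (50 nM) in PBS pH 7.4, 0.01% Tween-20. Compound added for 30 min at RT, then streptavidin donor/nickel chelate acceptor beads (10 ug/mL) for 30 min.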
Sfp inh – Sfp phosphopantetheinyl transferase inhibition; Q9F4F7; Biochemical Sfp PPTase activity, qHTS; Potency, µM, usual class: inhibitors; hit rate 3.5% among 310,000;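 further: the enzyme is Sfp with the accession as filed and its product quenches rhodamine fluorescence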
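Reaction rates are the 30-min fluorescence difference (ex 525, em 598 nm) in wells containing 15 nM Sfp, 5 uM rhodamine-CoA and 12.5 uM BHQ-2-YbbR at pH 7.6 with 10 mM MgCl2.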
JMJD2A Tudor inh – blocks the human JMJD2A Tudor domain. hit rate 4.4% among 390,000. O75164. AlphaScreen JMJD2A-Tudor / H3K4me3 peptide binding. Potency, µM (doses to about 114 µM), most hits filed as inhibitors; further: nearly all actives have a fitted effect of over 50% in size
L3MBTL1 block – L3MBTL1 (human) inhibition | Potency, µM (titrated, usually from 57.1 µM), hits mostly inhibitors | AID 485360 | hit rate 0.66% among 230,000 | AlphaScreen L3MBTL1–H3K9me1 peptide binding | Q9Y468; further: nearly all actives have a fitted effect of over 60% in size
Target sequence (Q9Y468 whole entry, looked up): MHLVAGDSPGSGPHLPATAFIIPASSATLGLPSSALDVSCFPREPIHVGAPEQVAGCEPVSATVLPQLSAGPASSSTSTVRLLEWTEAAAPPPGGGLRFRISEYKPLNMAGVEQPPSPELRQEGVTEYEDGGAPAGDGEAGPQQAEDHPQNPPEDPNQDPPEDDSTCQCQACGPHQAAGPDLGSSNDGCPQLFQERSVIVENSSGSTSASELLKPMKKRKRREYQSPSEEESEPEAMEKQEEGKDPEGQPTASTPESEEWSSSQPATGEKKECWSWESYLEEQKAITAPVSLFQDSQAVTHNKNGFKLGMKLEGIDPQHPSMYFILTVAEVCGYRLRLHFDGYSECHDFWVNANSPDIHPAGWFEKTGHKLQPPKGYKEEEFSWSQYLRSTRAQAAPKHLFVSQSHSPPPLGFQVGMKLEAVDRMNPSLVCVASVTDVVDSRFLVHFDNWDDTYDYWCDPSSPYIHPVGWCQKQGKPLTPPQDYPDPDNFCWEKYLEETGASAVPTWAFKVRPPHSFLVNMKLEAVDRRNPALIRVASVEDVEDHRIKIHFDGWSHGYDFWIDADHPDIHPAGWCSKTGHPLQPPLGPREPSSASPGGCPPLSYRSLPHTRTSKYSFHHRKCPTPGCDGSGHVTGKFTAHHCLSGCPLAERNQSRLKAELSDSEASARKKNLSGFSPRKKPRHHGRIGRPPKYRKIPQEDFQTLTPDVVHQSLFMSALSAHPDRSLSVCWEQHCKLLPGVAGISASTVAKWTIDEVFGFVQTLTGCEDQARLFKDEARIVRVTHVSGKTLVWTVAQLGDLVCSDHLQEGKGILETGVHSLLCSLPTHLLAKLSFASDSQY
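AlphaScreen proximity signal between nickel-chelate acceptor and streptavidin donor beads (final 10 ug/mL) reports binding of 50 nM L3MBTL1 to 75 nM biotin-H3 K9me1 peptide; complex incubated with compounds 30 min at room temperature; cefsulodin titration as control.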
BAZ2B inh – blocks human BAZ2B. Q9UIF8. AlphaScreen BAZ2B-H3K14Ac peptide displacement. Potency, µM (series often up to 114 µM), most hits filed as inhibitors. hit rate 4.4% among 360,000. AID 504333; further: nearly all actives have a fitted effect of over 60% in size
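Inhibition is scored as reduced AlphaScreen emission. The BAZ2B/b-H3(5-23)K14Ac complex (50 nM each) in PBS pH 7.4, 0.01% Tween-20 meets compound (up to 110 uM) for 30 min at RT before bead addition.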
G9a block – inhibitors of human histone lysine methyltransferase G9a; Q96KQ7; G9a H3K9 monomethylation, AlphaScreen, 2 h; Potency, µM (top dose mostly 102 µM), most hits filed as inhibitors; hit rate 8.8% among 350,000; AID 504332; further: nearly all actives have a fitted effect of over 75% in size
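Methyltransferase reactions run at room temperature for 2 h (20 nM enzyme, 500 nM biotin-H3K9 peptide, 20 uM SAM) after a 15 min compound preincubation; product detected by AlphaScreen beads and anti-H3K9me1 antibody.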
Large screens that a line does not name were inactive; ! = not active in a repeat. In the library only some 12% were active in any assay of this set; here they are far more common. The call rests on the fitted dose curve; in most records, active means well fitted curve in the direction sought with a large enough effect; inconclusive means small, poorly fitted or top-dose-only effect, or another doubt; inactive means no such curve, though single readings can be large; an effect the other way counts as inactive or inconclusive.

CC1(C)CC(C)(O)N(Cc2ccccc2)C(=S)N1 (stereo not given)	none
COc1ccccc1-c1ocnc1C(=O)N1CCN(C(=O)C(c2ccccc2)c2ccccc2)CC1	Sfp inh 89.1µM (no result: L3MBTL1 block)
CCOc1ccc(Nc2cc(C)c3ccccc3n2)cc1	JMJD2A Tudor inh inconclusive, G9a block inconclusive (no result: L3MBTL1 block)
Cn1c(=O)c2c(ncn2CC(=O)Nc2cccc(S(=O)(=O)Nc3ccccc3F)c2)n(C)c1=O	HP1b chromo inh inconclusive, Sfp inh 56µM (no result: G9a block)
COc1ccc(/C(O)=C2/C(=O)C(=O)N(CC3CCCO3)C2c2cccc(O)c2)cc1 (stereo not given)	JMJD2A Tudor inh 50.1µM, G9a block inconclusive
CCOC(=O)c1[nH]c2ccc(C)cc2c1N	Sfp inh 17.8µM, JMJD2A Tudor inh inconclusive, G9a block 1.78µM
CC1(C(=O)CSc2n[nH]c(-c3ccccc3Cl)n2)CCC(=O)O1 (stereo not given)	Sfp inh 50µM, BAZ2B inh inconclusive, G9a block 10µM (no result: HP1b chromo inh, JMJD2A Tudor inh)
CCCCn1c(SCc2c(C)noc2C)nc2cc(S(N)(=O)=O)ccc21	G9a block 50.1µM
COc1cc(NC(=S)Nc2ncccc2C)cc(OC)c1OC	Sfp inh 50.1µM, BAZ2B inh inconclusive, G9a block 10µM
COc1ccc2c(c1)CCc1c(C(=O)Nc3ccccc3C(F)(F)F)noc1-2	none (no result: Sfp inh, L3MBTL1 block)
Cn1c(=O)c(-c2cc(Br)ccc2N)nc2ccccc21	JMJD2A Tudor inh inconclusive, G9a block 50µM (no result: L3MBTL1 block)
N[C@H](CO)C(=O)O	G9a block 12µM! (no result: HP1b chromo inh, JMJD2A Tudor inh, L3MBTL1 block, BAZ2B inh)
C/C=C/c1ccc(OCC(O)CN2CCCCC2CC)c(OC)c1 (stereo not given)	HP1b chromo inh inconclusive, JMJD2A Tudor inh 3.55µM, BAZ2B inh 56.2µM, G9a block 22.4µM
COc1ccc(Nc2ccc3c(c2)=NC2(CCCCC2)[N+]=3[O-])cc1	HP1b chromo inh inconclusive, JMJD2A Tudor inh 22µM, L3MBTL1 block inconclusive, BAZ2B inh 40µM, G9a block inconclusive
CCN(CC)CCNC(=O)c1cc2c(=O)n(C)c3cc(Cl)ccc3c2s1	none (no result: Sfp inh, L3MBTL1 block, BAZ2B inh)
CCOc1ccc(-c2nnc3ccc(SCC(=O)Nc4cc(C)on4)nn23)cc1	none
COc1ccc(Nc2nnc(-c3ccc(C)c(S(=O)(=O)N4CCOCC4)c3)c3ccccc23)cc1	none (no result: Sfp inh, L3MBTL1 block)
COc1c2c(cc3c1C(CC(O)C(C)C)N(C)CC3)OCO2 (stereo not given)	none (no result: HP1b chromo inh, JMJD2A Tudor inh, L3MBTL1 block, BAZ2B inh, G9a block)
CC12C=C(/C=C/c3ccc(Br)cc3)C(C)(C1)C(c1ccc(Br)cc1)CC2=O (stereo not given)	none (no result: HP1b chromo inh, JMJD2A Tudor inh, L3MBTL1 block, BAZ2B inh, G9a block)
Cc1cc(C)c(/C=C/c2onc(C)c2S(=O)(=O)N2CCC(C(=O)N3CCN(c4ccccc4)CC3)CC2)c(C)c1	JMJD2A Tudor inh 22µM (no result: Sfp inh, L3MBTL1 block)
O=C(Nc1ccccc1)c1ccc(Nc2c([N+](=O)[O-])cc([N+](=O)[O-])c3ccccc23)cc1	BAZ2B inh inconclusive
O=C(c1ccc(Cl)cc1)C1C2C(=O)N(c3ccccc3)C(=O)C2C2CCCN21 (stereo not given)	BAZ2B inh inconclusive, G9a block 8.9µM
O=C(O)CCCC(=O)Nc1ccc(OCc2nc3ccccc3s2)cc1	HP1b chromo inh inconclusive, Sfp inh 8.91µM, JMJD2A Tudor inh inconclusive, BAZ2B inh inconclusive, G9a block 3.16µM
CCN1CCSc2ccc(C(=O)NCc3ccccc3F)cc21	JMJD2A Tudor inh inconclusive (no result: G9a block)
CCOc1ccccc1CNC(=O)C1CCN(S(=O)(=O)c2ccc3c(ccn3C)c2)CC1	none (no result: Sfp inh, L3MBTL1 block)
CC(=O)c1ccc(N2CCN(C(=O)C3CCCN(c4ncnc5c4nc4n5CCCCC4)C3)CC2)cc1 (stereo not given)	BAZ2B inh inconclusive (no result: L3MBTL1 block, G9a block)
CC(=O)c1cccc(NC(=S)NC(=O)Cc2ccc(Cl)cc2)c1	none
CC(C)(C)OC(=O)N[C@@H](CC(=O)OCc1ccccc1)C(=O)O	JMJD2A Tudor inh 50µM (no result: L3MBTL1 block)
CC1CC(C)(C)CC2(C1)NC(=O)N(CC(=O)Nc1ccc(N3CCCCC3)cc1)C2=O (stereo not given)	HP1b chromo inh inconclusive, JMJD2A Tudor inh inconclusive, BAZ2B inh inconclusive, G9a block 44.7µM (no result: L3MBTL1 block)
Cc1cc(NC(=O)CSc2ccc3nnc(-c4ccc(Cl)cc4)n3n2)no1	G9a block 22µM (no result: L3MBTL1 block)
COc1ccccc1NS(=O)(=O)c1ccc(C)c(NC(=O)NCCCl)c1	Sfp inh 89µM (no result: G9a block)
CCC1Oc2ccc(C)cc2N(CC(=O)NCCc2ccccc2)C1=O (stereo not given)	none (no result: Sfp inh, L3MBTL1 block)
